Assay outcomes from PubChem.
Compounds with a hit are over-represented: about 19% of the library has one in this group of screens.
HT1080 IDH1KD tx: HT-1080 IDH1 knockdown cell toxicity (counter line); HT-1080 IDH1 knockdown viability, ATP luminescence, 48 h; Potency, µM (series often up to 46.1 µM), inactives show top-dose activity, negative = toxicity, most hits filed as cytotoxic; actives 2% (n = 360,000);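 further: potency means the concentration at half of the fitted maximal effect; 0% = DMSO wells and -100% = cell-free medium wells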
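Viability of IDH1-knockdown HT-1080 fibrosarcoma cells was assessed by CellTiter-Glo after 48 h at 37 °C with titrated compound; concentration-effect curves were classified by fit quality and response size.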
HT1080-NT tox: kills 2HG-producing HT-1080-NT fibrosarcoma cells | HT-1080-NT fibrosarcoma viability, CellTiter-Glo ATP luminescence, 48 h | Potency, µM (top dose mostly 46.1 µM), without a hit: top-dose activity, negative = less viability, usual class: cytotoxic | actives 1.6% (n = 360,000);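 further: NT is the 2HG producing partner of a matched IDH1 knockdown line; potency means the concentration at half of the fitted maximal effect; 0% = DMSO-treated cells and -100% = media-only wells without cells; nearly all actives have a fitted effect of over 55% in size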
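Luminescent CellTiter-Glo readout after 48 hours of compound exposure at 37 degrees C defined viability of HT-1080-NT cells. Activity was normalized to DMSO wells and cell-free media wells; concentration-response curves were fitted and assigned curve classes.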
DT40 TDP1 CPT: growth inhibition of DT40 Tdp1-/-;hTDP1 cells with camptothecin (screen for TDP1 inhibitors) | chicken DT40 Tdp1-/-;hTDP1 cells + 20 nM CPT, ATP luminescence, 48 h | Potency, µM (series often up to 46.2 µM), inactives show top-dose activity change, negative = growth inhibition, most hits filed as inhibitors | actives 12% (n = 420,000) | AID 686979; further: potency means the concentration at half of the fitted maximal effect; nearly all actives have a fitted effect of over 55% in size
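Chicken DT40 Tdp1-/- cells complemented with human TDP1, 400 cells/well, exposed to compounds plus 20 nM camptothecin for at least 48 h at 37 C; viability read as ATP content by CellTiter-Glo luminescence.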
DT40 TDP1 no CPT: qHTS for Inhibitors of human tyrosyl-DNA phosphodiesterase 1 (TDP1): qHTS in cells in absence of CPT; AID 686978, 2013; Potency, µM (titrated, usually from 46.2 µM), inactives show at the top dose activity change, negative = growth inhibition, usual class: inhibitors; actives 15% (n = 420,000); DT40 Tdp1-/- hTDP1 cells, no CPT, ATP luminescence, 48 h; further: potency means the concentration at half of the fitted maximal effect; nearly all actives have a fitted effect of over 55% in size
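Chicken DT40 Tdp1-/- cells complemented with human TDP1, screened without camptothecin (DMSO vehicle only), 400 cells/well. Compounds pin-transferred, cells incubated at 37 °C for at least 48 hr. Growth read as ATP-dependent luminescence (CellTiter-Glo, 30 min at RT).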
IL-1B inflam inh: blocks inflammasome-driven IL-1 beta release; THP-1 LPS/ATP IL-1B secretion, AlphaLISA, 16 h; active compounds read low; activity change, % at 57.5 µM; actives 4.7% (n = 360,000); in the data active means activity change below about -50%; inconclusive means mostly about -30% to -49%
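THP-1 cells pretreated 1 hr with compounds (up to 57.5 uM final), then stimulated with LPS (250 ng/mL final) plus ATP (1.25 mM final); secreted IL-1B measured by AlphaLISA after 16 hr, decreased signal indicating inhibition.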
* hit, by the source's call; i = inactive; ? = inconclusive; . = not tested or not shown; [ ] = dose if it differs, or a comment. Unless noted, the call rests on the fitted dose curve; in most records, active means well fitted curve in the direction sought with a large enough effect; inconclusive means small, poorly fitted or top-dose-only effect, or another doubt; inactive means no such curve, though single readings can be large; an effect the other way counts as inactive or inconclusive. Unless noted, on the % scale 0 is the no-effect control and ±100 the full control effect.

SMILES | HT1080 IDH1KD tx | HT1080-NT tox | DT40 TDP1 CPT | DT40 TDP1 no CPT | IL-1B inflam inh
COC(=O)CC1Oc2ccccc2N(Cc2ccccc2)C1=O (stereo unspecified) | 1% | 6% | 7% | -15% | 12
Cc1ccc(C(=O)N2CCN(c3cccc(C)c3C)CC2)o1 | ? | ? | 16µM* | ? | 11
C=CCn1c2ccccc2c(=O)c2cc(C#CC3(O)CCCCC3)ccc21 | -27% | ? | 16µM* | 18µM* | -57*
CCCCc1ccc(C(=O)N/C(=C\c2ccc(C)cc2)C(=O)NC2CCCCC2)cc1 | . | . | 9.2µM* | 15µM* | .
C=CCn1c(SCC(=O)NCC2CCCO2)nc2scc(-c3ccccc3)c2c1=O (stereo unspecified) | -4% | 8% | 26µM* | ? | -6
CCOc1ccc2nc(NC(=O)CCC(=O)c3cccs3)sc2c1 | -10% | -6% | -15% | -17% | 0
COCCN(Cc1cc2cc(C)cc(C)c2nc1Cl)C(=O)Nc1ccccc1 | 7.1µM* | 10µM* | 4.6µM* | 3.3µM* | 38
Cc1ccc(OCC(=O)Nc2cccc(-c3nnc(-c4ccccc4)o3)c2)c(C)c1 | ? | ? | 12µM* | 12µM* | 36
CCOC(=O)C1CN(S(=O)(=O)c2ccc(Cl)cc2)c2cc(S(=O)(=O)CC)ccc2O1 (stereo unspecified) | 2% | 6% | 15% | 1% | -23
O=C(NCc1cccnc1)C1CCN(Cc2cc3ccccc3n2Cc2cccc(Cl)c2)CC1 | . | . | ? | 18µM* | .
Cc1ccc(OCC(=O)N/N=C/c2ccc([N+](=O)[O-])o2)cc1 | ? | ? | 16µM* | 13µM* | -25
O=C(CSc1nnc(COc2ccccc2)o1)Nc1cc(C(F)(F)F)ccc1Cl | . | . | -24% | 6% | .
Cc1ccc(OCCCCNC2CCCCC2)c(C)c1 | ? | ? | 21µM* | 12µM* | -63*
COc1cc(NC(=O)Cn2ncc3c2-c2ccccc2OC3)cc(OC)c1OC | -9% | 7% | ? | ? | 12
CCN1CCC(N(Cc2ccc3c(c2)OCO3)C(=O)Nc2cc(F)ccc2F)CC1 | . | . | -28% | ? | .
CN(C)CCCN(C(=O)c1ccco1)c1nc2c(F)cc(F)cc2s1 | -18% | -29% | ? | 21µM* | -25
CC(SC1=Nc2ccccc2C2CC=NN12)C(=O)NC1(C#N)CCCCC1 (stereo unspecified) | -4% | -7% | 12µM* | 23µM* | -3
COc1ccc(-c2nc3ccccc3n(CC(C)C)c2=O)cc1 | 19% | -1% | -14% | -2% | -7
COc1cccc(C(=O)N(Cc2cc3cc(C)ccc3[nH]c2=O)CC2CCCO2)c1 (stereo unspecified) | -7% | -6% | ? | -23% | ?
O=C(COc1ccccc1Cl)Nc1ccc(-c2nc3ccccc3s2)cc1 | . | . | 5.8µM* | 6.5µM* | .
Cc1cccc(-c2nnc3n2N=C(c2ccccc2Br)CS3)c1 | -29% | -26% | 21µM* | 21µM* | -3
CC(=O)N1CCCc2cc(S(=O)(=O)NCc3ccc(C)cc3)ccc21 | -13% | 2% | ? | 13µM* | 9
CCOc1ccc(/C=N/Nc2ccccn2)cc1OC | -10% | -12% | -32% | ? | -4
O=C(c1ccc(F)cc1)n1nc(-c2cccnc2)nc1NCc1ccc(F)cc1 | . | . | ? | -22% | .
COc1ccc(C2=Nn3c(nnc3-c3ccc(OC)cc3)SC2)cc1 | ? | ? | 1.8µM* | 1µM* | 2
SMILES | HT1080 IDH1KD tx | HT1080-NT tox | DT40 TDP1 CPT | DT40 TDP1 no CPT | IL-1B inflam inh
COc1ccc(NC(=O)Cn2c(SCc3ccc(F)cc3)nc3cccnc32)c(OC)c1 | . | . | ? | 21µM* | .
CC1CN(C(=O)COC(=O)Cc2c(F)cccc2Cl)CC(C)O1 (stereo unspecified) | 2% | -2%[9.24 µM] | 4% | 9% | -7
Cc1cc(SCc2cccc(Cl)c2)nc(=O)[nH]1 | 0% | -3% | 5% | 6% | -1
COc1cccc(-c2cnc(C(O)c3cc(C)cc(C)c3)[nH]2)c1 (stereo unspecified) | 10% | 11% | ? | ? | 23
CN(/N=C/c1cccc(Br)c1)C1=NS(=O)(=O)c2ccccc21 | 25% | 19% | ? | 23µM* | ?
NC(=O)COC(=O)CNC(=O)c1cc(Cl)cc([N+](=O)[O-])c1 | 23% | 24% | 22% | 18% | 12
COc1cccc(CN(C)C(=O)c2[nH]c(C)c(C(C)=O)c2C)c1OC | -25% | -15% | 18µM* | 12µM* | 53
Cc1[nH]nc(C(F)(F)F)c1N=NN1CCOCC1 | ? | ? | 2.6µM* | 3.3µM* | -10
CCOc1ccc(C(C)=O)cc1CN1c2ccc(S(N)(=O)=O)cc2CC1C (stereo unspecified) | -19% | -2% | ? | ? | -24
COC(=O)NC(NC(=S)Nc1ccccc1OC)C(Cl)(Cl)Cl (stereo unspecified) | 4% | 0% | 8% | -10% | 5
Cc1ccc(C)c2sc(NC(=O)c3ccc(S(=O)(=O)N4CCC(C)CC4)cc3)nc12 | . | . | ? | 16µM* | .
Cc1ccc(-c2nc3ccc([N+](=O)[O-])cc3[nH]2)cc1 | 20% | 7% | ? | 21µM* | -15
O=C(NCC(c1ccco1)N1CCCC1)c1ccc(S(=O)(=O)Nc2ccccc2Cl)cc1 (stereo unspecified) | 2% | -7%[9.24 µM] | ? | -24% | 10
COc1ccc2oc(C(=O)OCC(=O)N3CC(C)CC(C)C3)c(C)c2c1 (stereo unspecified) | -4% | 6% | ? | ? | -27
CC1Cc2ccccc2N1C(=O)CSc1nnc(-c2ccccc2Cl)o1 (stereo unspecified) | . | . | 26µM* | ? | .
CCOc1ccc(N2CC(C(=O)Nc3ccccc3F)CC2=O)cc1 (stereo unspecified) | 11% | 2% | -7% | 4% | -2
COc1ccc2ccccc2c1/C=N/NC(=S)NCCN1CCOCC1 | -2% | 4% | 16µM* | -12% | -15
CCOc1ccc(CNC(=O)C(=O)c2cn(CC(=O)N3CCOCC3)c3ccccc23)cc1OC | -4% | 5% | 4% | 10% | i
